Molecules are shown by their SMILES. Several values for one entry are separate records, joined by “and”; a condition that tells them apart may be missing. Equal entries are not always repeated. This is part of a sample that, as a whole, favours compounds with a hit. Of some 83,000 tested, about 20% had one in any assay.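 Testing used 96-well plates and a 48-hour single-concentration exposure. Example: -40 means 40% of the starting cells died.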 Activity calls are given as the source filed them. How the source made its calls: active means growth percent below 10; inactive means the rest.

Consider seven compounds from PubChem BioAssay (NCI).

Common to all, as to assay: NCI-60 one-dose screen, 48 h (100 = growth as untreated, 0 = no growth, -100 = all killed)
Holding throughout (settings): 10 µM unless noted

Test [1] relates to T-47D breast.
Test [2] relates to BT-549 breast.
The test system of test [3] is MDA-MB-435 melanoma.
The test system of test [4] is SW-620 colon.
Test [5] has as its system MCF7 breast.
Test [6] concerns HCT-116 colon.
For test [7], the system named is HCC-2998 colon.
Test [8] concerns KM12 colon.
Test [9] deals with MDA-MB-468 breast.

In the case of `O=C1C=CC(=CC=C2N(Cc3ccc4ccccc4c3)c3ccccc3N2Cc2ccc3ccccc3c2)C=C1`, the growth in test [1] was 5.78% (active) and 27.5% (inactive); in test [2], 9.59% (active) and 29.8% (inactive); in test [3], 12.5% (inactive) and 8.75% (active); in [4], 29.1% (inactive) and 19.4% (inactive); in test [5] it was 15.7% (inactive) and 14.1% (inactive); in [6], 10.7% (inactive) and 14.7% (inactive). Moreover, the growth is 21.1% (inactive) and 33.1% (inactive) in [7]; 33.8% (inactive) and 11.2% (inactive) in [8]; -48.9% (active) and -28.9% (active) in test [9].

Consider `COc1ccc2[nH]c(O)c(N=Nc3nc(-c4ccc(Cl)cc4)cs3)c2c1`, for which the growth in test [1] was -21.5% (active); in test [2], 25.9% (inactive); in test [3], 33.2% (inactive); in test [4], 2.98% (active); in test [5], -19% (active); in [6] it was -74.9% (active). Further, the growth is 1.1% (active) in test [7], 4.66% (active) in test [8] and -60.8% (active) in test [9].

For `O=C(CSc1nc2c(c(=O)[nH]1)CCCC2)Nc1ccccc1C(=O)O`, the growth in test [1] was 105% (inactive); in test [2], 117% (inactive); in [3], 109% (inactive); in [4] it was 116% (inactive); in test [5], 85.9% (inactive); in [6] it was 96.2% (inactive). Further, the results for the growth in [7], in [8] and in test [9] were 123% (inactive), 103% (inactive) and 100% (inactive), respectively.

As for `Cn1cc(-c2cc(N)n3nc(-c4c[nH]c5ccc(F)cc45)cc3n2)c2cc(Br)cnc21`, the growth in test [1] is 54.5% (inactive); in test [2], 92.6% (inactive); in test [3], 78.8% (inactive); in test [4], 17.2% (inactive); in [5] it was 47.1% (inactive); in test [6], -26.9% (active). The growth in test [7] was 13.8% (inactive); in test [8], 3.18% (active); in test [9] it was 20.7% (inactive).

As for `C#CCN(C)CCCOc1ccc(N(CC)C(=O)c2cc(C(C)C)c(O)cc2O)cc1Cl`, the growth in test [1] is 10.1% (inactive); in test [2], -8.72% (active); in test [3], -26.1% (active); in test [4] it was 6.65% (active); in test [5], 0.137% (active); in test [6] it was -3.98% (active). The growth in [7] was -78.2% (active); in [8] it was -9.83% (active); in test [9], -46.8% (active).

As for `Cc1cccc(NCC(=O)N2CCN(c3ncnc4c3cnn4-c3ccccc3)CC2)c1`, the growth in [1] is 33.6% (inactive); in test [2], 76.9% (inactive); in test [3], 59% (inactive); in test [4], 81.5% (inactive); in test [5], 45.6% (inactive); in test [6], 58.7% (inactive). Further, the growth in test [7] is 86.4% (inactive); in [8], 40.6% (inactive); in test [9], 35.8% (inactive).

Regarding `O=C1Nc2cc(-c3ccc(NS(=O)(=O)c4ccc(C(F)(F)F)cc4)cc3)ccc2/C1=C/c1ccc[nH]1`, the growth is 18.1% (inactive) in test [1]; -8.7% (active) in [2]; 9.69% (active) in [3]; 33.3% (inactive) in test [4]; 0.78% (active) in [5]; 2.8% (active) in test [6]. Further, the growth in test [7] is 30.5% (inactive); in test [8], 20.8% (inactive); in test [9], -26.2% (active).
